Cardio protect = modulators protecting cardiomyocytes from myocardial damage; AID 588492; H9c2 cardiomyocytes, H2O2 injury protection, ATPLite, 2 h; 360,000 tested, 0.63% active; protection from H2O2 cell death, % at 20 µM;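 active = compounds giving at least 50% protection of heart cells from peroxide-induced death in the single-dose screen, raw or plate-pattern-corrected value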
iPSC survival up = enhancers of human iPSC single-cell survival. survival enhancement, % at 20 µM. hiPSC single-cell survival, ATPlite luminescence; 100% = ROCK inhibitor wells, 0% = DMSO. 360,000 tested, 0.044% active; in the data active = survival enhancement above about 18%;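 note: cells exposed to compounds for 16 hours before the ATP read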
Myeloid diff 2 = promotes myeloid progenitor differentiation | 360,000 tested, 1% active | calls only at 10 µM | AID 624256 | ER-HoxA9 myeloid progenitors, lysozyme-GFP differentiation, flow cytometry;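 active = normalized GFP-positive differentiation at or above the plate's own cutoff, the solvent-only control mean plus 3 SD; inconclusive = no clear call, values can overlap the other calls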;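 note: cells exposed to compound for four days before flow analysis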
ABCB6 inh MLPCN = inhibitors of human ABC transporter ABCB6. Q9NP58. K562-ABCB6 porphyrin accumulation, flow cytometry, 1 h; active compounds read low. fluorescence ratio to DMSO, % at 10 µM. 360,000 tested, 0.19% active. AID 602162;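 active = fluorescence ratio to DMSO below 75%, the collection mean minus 3 SD; inconclusive = too few cells collected in the well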;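 note: signal is porphyrin accumulated inside mitochondria; lower ratio means ABCB6 inhibition with less porphyrin fluorescence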
Target sequence (Q9NP58 whole entry, looked up): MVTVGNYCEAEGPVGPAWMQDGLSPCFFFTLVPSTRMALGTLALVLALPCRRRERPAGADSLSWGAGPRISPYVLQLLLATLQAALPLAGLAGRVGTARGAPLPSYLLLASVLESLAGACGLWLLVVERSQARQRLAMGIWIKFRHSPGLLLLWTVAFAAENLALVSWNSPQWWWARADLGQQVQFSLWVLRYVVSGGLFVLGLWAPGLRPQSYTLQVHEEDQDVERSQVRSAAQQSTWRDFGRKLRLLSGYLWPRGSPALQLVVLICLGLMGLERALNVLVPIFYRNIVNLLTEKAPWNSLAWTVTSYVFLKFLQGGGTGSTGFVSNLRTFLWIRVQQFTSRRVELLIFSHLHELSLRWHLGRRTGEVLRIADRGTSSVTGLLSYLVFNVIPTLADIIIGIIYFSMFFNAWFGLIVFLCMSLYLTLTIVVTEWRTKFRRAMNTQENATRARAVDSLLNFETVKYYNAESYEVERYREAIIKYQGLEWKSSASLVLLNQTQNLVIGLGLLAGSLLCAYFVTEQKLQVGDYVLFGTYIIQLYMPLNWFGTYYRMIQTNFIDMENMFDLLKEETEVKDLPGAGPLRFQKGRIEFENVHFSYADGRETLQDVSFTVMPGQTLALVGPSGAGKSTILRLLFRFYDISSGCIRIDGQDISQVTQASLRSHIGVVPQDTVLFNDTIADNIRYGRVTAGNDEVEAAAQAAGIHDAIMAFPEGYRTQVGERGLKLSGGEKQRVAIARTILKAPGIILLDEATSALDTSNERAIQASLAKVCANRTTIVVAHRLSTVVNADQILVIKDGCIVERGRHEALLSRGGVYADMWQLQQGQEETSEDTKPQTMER
MIN6 prolif = MIN6 beta-cell proliferation induction; proliferation, % at 10 µM; 330,000 tested, 0.29% active; MIN6 cells proliferation, ATPlite luminescence, 48 h; cells starved in 0.2% serum; 100% = growth in 10% serum;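 active = compounds whose signal lies at least 3.5 SD above the mean of all wells on their plate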
Large screens that a line does not name were inactive. Shown are actives, neighbours in structure and some others; about 2.2% of the full set was active somewhere.

COc1ccc(-c2nnc3sc(-c4ccco4)nn23)cc1OC	Cardio protect 58
CCCCc1ccc(NC(=O)CSc2nc3ncccc3[nH]2)cc1	none
C[C@H](CO)N1C[C@H](C)[C@@H](CN(C)C(=O)NC2CCCCC2)Oc2ccc(NS(=O)(=O)c3ccccc3)cc2C1=O	none
Cc1nc(NCc2ccc3c(c2)OCO3)c2oc3ccccc3c2n1	none
COc1ccc(CN2CCN(S(=O)(=O)c3ccc(NC(C)=O)cc3)CC2)c(OC)c1OC	Myeloid diff 2 active
COc1ccc(CCNc2ccc(C(CC(N)=O)NC(=O)c3ccccc3)cc2[N+](=O)[O-])cc1 (configuration not stated)	Myeloid diff 2 active
COc1cc(-c2cc(-c3ccc(N)cc3)[nH]c(=O)c2C#N)cc(OC)c1OC	Myeloid diff 2 active
O=C1C=C(Nc2ccc(O)cc2)C(=O)c2ccccc21	Myeloid diff 2 active
CCn1nc(C(=O)Nc2nc(-c3ccccn3)cs2)c2ccccc2c1=O	Cardio protect 79
CCOc1ccc(NC(=O)N2CCCC2C(=O)NCC2CCCO2)cc1 (configuration not stated)	none
Cc1ccc(N2C(=O)CS/C2=C(\C(Cl)=C(Cl)Cl)[N+](=O)[O-])cc1	Cardio protect 69
CCOC(=O)c1sc2nc(-c3ccccc3)ccc2c1N	none
COc1ccc(-c2noc(N3CCC(C(=O)Nc4cc(OC)ccc4OC)CC3)n2)cc1	none
CC(C)(C)C(=O)c1sc2nc(-c3cccs3)cc(C(F)(F)F)c2c1N	Myeloid diff 2 active
COc1cccc2c(SCC(=O)N/N=C/c3ccc(O)cc3O)cc(C)nc12	Cardio protect 81 (no result: Myeloid diff 2)
CNC(=O)c1ccc(-c2sc3nc(N4CCOCC4)c4c(c3c2N)CCCC4)o1	Cardio protect 80
O=c1c2ccccc2oc2nc(-c3ccco3)n(Cc3ccccc3)c(=O)c12	Cardio protect 62.9
O=C1C(Cl)=C(Nc2ccc(O)cc2)C(=O)c2ccccc21	Myeloid diff 2 inconclusive, ABCB6 inh MLPCN 66
Cc1ccc(CNC(=O)C2CCN(C(=O)c3cccc(Cl)c3)CC2)cc1	none
COc1ccccc1NC(=O)C(CC(C)C)NC(=O)C1CCCCC1 (configuration not stated)	none
Cc1ccccc1C(=O)Nc1nc(SCc2ccc(Cl)cc2)n[nH]1	none
Cc1nc2ccccc2c2nc(N)nn12	none
CCN(CC)c1ccc(C(=O)N/N=C/c2ccc(OC)cc2OC)cc1	none
CC(=NCCCn1ccnc1)c1c(-c2ccccc2)[nH]n(-c2nc3ccccc3s2)c1=O	Cardio protect 59.3
O=C1OC(/C=C/c2ccccc2)=NC/1=C\c1cccnc1	none
COc1ccccc1NS(=O)(=O)c1ccc(O)c(C(=O)OCC(=O)N2CCc3ccccc32)c1	none
Cn1c2c(c(=O)n(C)c1=O)C(c1ccc(Br)cc1)Nc1ccccc1O2 (configuration not stated)	Cardio protect 51
COc1cc(/C=N/NC(=O)COc2c(C)cc([N+](=O)[O-])cc2C)ccc1OC(=O)c1ccccc1	none
Cc1cccc(NC(=O)CCn2ccnc2C)c1	none
CSc1nnc(C)c(=O)n1COC(=O)COc1ccccc1	none
C/C(=N\Nc1nnc2c3ccccc3n(C)c2n1)c1ccc(C)o1	Cardio protect 70
Cc1ccc(C(=O)N/C(=C/c2ccc(-c3ccc([N+](=O)[O-])cc3)o2)C(=O)NCCCN(C)C)cc1	Myeloid diff 2 active
CCn1cc(C(=O)N2CCN(c3cccc(C)c3C)CC2)c(=O)c2ccc(C)nc21	none
O=C(COC(=O)c1ccccc1C(=O)c1ccc(Cl)c([N+](=O)[O-])c1)NC1CC1	iPSC survival up 36, Myeloid diff 2 inconclusive
COc1ccc(-c2csc(Nc3ccccn3)n2)cc1OC	none
O=C(COc1ccc(S(=O)(=O)NC2CCCCC2)cc1Cl)NCC1CCCO1 (configuration not stated)	none
Cc1nc(SCC(=O)Nc2cc(S(=O)(=O)N3CCOCC3)ccc2Cl)nc(C)c1C	none
COc1ccc2[nH]c(=O)c(CN(Cc3ccco3)C(c3nnnn3Cc3ccccc3)C(C)C)cc2c1 (configuration not stated)	Cardio protect 51
COc1ccc(-c2cc(-c3nnc(COC(=O)c4ccncc4)o3)c3ccccc3n2)cc1OC	Cardio protect 78.9
Cc1nnc(NC(=O)c2sc3nc(-c4cccs4)cc(C(F)(F)F)c3c2N)s1	Myeloid diff 2 active
Cc1cc(O)ccc1N/C=C(\C#N)c1nc2ccccc2o1	none
N#Cc1c(-c2ccccc2)c(C#N)c2nc3ccccc3n2c1N	Myeloid diff 2 active
Cc1cc(C)c2nc(NNC(=O)c3cc(-c4cccs4)nc4ccccc34)sc2c1	Cardio protect 56
COc1ccc(NC(=O)Cn2nnc(-c3ccccc3NC(=O)c3ccco3)n2)cc1	Myeloid diff 2 active
Cc1cc2nc3c(=O)n(CCc4ccccc4)c(=O)[nH]c3nc2cc1N	none
CC(=O)Nc1ccc(NC(=O)c2cc(=O)c3ccc(C)cc3o2)cc1	none
COCc1cc(C)nc(OCC(=O)N/N=C/c2ccc(O)cc2O)c1C#N	Cardio protect 52
COCCCNc1nc2ccccc2nc1NS(=O)(=O)c1cccc(Cl)c1	none
COc1ccc(/C=C2\SC(=S)N(CCCC(=O)N3CCCCC3CCO)C2=O)cc1 (configuration not stated)	Myeloid diff 2 active
CS(=O)(=O)N(CC(=O)NCc1ccccc1Cl)Cc1ccccc1	none
CCC(c1nnnn1Cc1ccco1)N(Cc1cc2cc(C)cc(C)c2[nH]c1=O)CC1CCCO1 (configuration not stated)	Cardio protect 62
C=CCc1ccccc1OCC(O)CN(C(C)C)C(C)C (configuration not stated)	none
Clc1ccc(-c2nc3ccccn3c2CN2CCOCC2)cc1	Myeloid diff 2 active
Cc1ccc(S(=O)(=O)Nc2ccc(O)c3ncccc23)cc1	Cardio protect 51.5, Myeloid diff 2 inconclusive
COCCCn1c(C)nc2c(c1=O)c1nc3ccccc3nc1n2CCc1ccccc1	Cardio protect 58, Myeloid diff 2 active
COc1cccc(N(CC(=O)NC2CCCCC2)C(=O)CCCC(=O)Nc2ccccn2)c1	none
COc1ccc(CNCCNC(=O)c2nonc2N)cc1OC	Myeloid diff 2 active
COc1ccc(CC(N)c2csc(NC(=O)c3ccc(OC)cc3)n2)cc1 (configuration not stated)	none (no result: MIN6 prolif)
O=C(CN1CCOCC1)N/N=C/c1ccco1	none
O=c1[nH]cnc2c1c(-c1ccccc1)cn2-c1ccccc1	none
CCOC(=O)c1ccc(N=c2sc(C(=O)OC)cc(=O)n2Cc2ccc3c(c2)OCO3)cc1	none
CC(N)c1csc(NC(=O)c2cc(C(C)(C)C)nn2Cc2ccccc2)n1 (configuration not stated)	none (no result: MIN6 prolif)
COc1ccc(-c2nnc(SCC(=O)N(C)C3CCS(=O)(=O)C3)n2C(C)C)cc1 (configuration not stated)	none
COc1ccc2nc(C)cc(SCC(=O)N/N=C/c3ccc(O)cc3O)c2c1	Cardio protect 52
CCCCOc1ccc2c(c1)/C(=C(\C(Cl)=C(Cl)Cl)[N+](=O)[O-])N2	Myeloid diff 2 active
